Test results: PubChem BioAssay (NCI)
Compounds without any hit were thinned out: in the full panel of roughly 83,000, 20% have a hit.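 Method: cells in 96-well plates; compound added at one concentration; 48 h incubation; percent growth measured; values under 10 scored active.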 Calls of active or inactive are those of the source.

Test system: SK-MEL-5 melanoma
Assay: NCI-60 one-dose screen, 48 h (100 = growth as untreated, 0 = no growth, -100 = all killed)
Conditions: 10 µM unless noted
Procedure: Growth inhibition of the SK-MEL-5 human tumor cell line is measured as a screen for anti-cancer activity. Cells are grown in 96 well plates and exposed to the test compound for 48 hours. Compounds are tested at a single concentration, which is 10^-5 M for most compounds. The reported endpoint is percent growth (GI% or GIPRCNT), where numbers from 0 - 100% represent growth inhibition, and numbers from -100% - 0 represent cell death. For example, a value of 40 represents 60% growth inhibition. A value of 0 means no net growth occurred over the course of the experiment. A value of -40 indicates 40% of cells at the beginning of the experiment died by the end of the experiment. A value of -100 means all cells are dead at the end of the experiment.
NCI-60 Human Tumor Cell Lines Screen was performed using the standard one-dose NCI protocol, which is described in more detail at https://dtp.cancer.gov/discovery_development/nci-60/default.htm.
Compounds with GIPRCNT values below 10 were considered active. Activity score was based on GIPRCNT using the following formula: […]
Score is 0 for GIPRCNT values of 100 or above, 50 for GIPRCNT values of 0, and 100 for GIPRCNT values of -100.

Q: For `Cc1ccc(Nc2c(C(N)=O)cnc3ccc(S(=O)(=O)Nc4cc(C)on4)cc23)cc1`, which growth is on record?
A: 99% (inactive)

Q: `C=C(C)[C@@H]1CC[C@]2(C(=O)OC)CC[C@]3(C)[C@H](CC[C@@H]4[C@@](C)(CC/C(N)=N/O)[C@H](C(=C)C)CC[C@]43C)[C@@H]12` was tested. Which growth did it give?
A: 94.2% (inactive)

Q: With `O=C(N/N=C/c1ccccc1SSc1ccccc1/C=N/NC(=O)c1ccccc1)c1ccccc1` as the molecule, how does the growth read?
A: 22.5% (inactive)

Q: For `N#CC1=C(N)Oc2ccc3ccccc3c2C1c1ccccc1` (stereo not given), which growth is on record?
A: 25.7% (inactive)

Q: How did the growth turn out when `C=C1C(=O)O[C@H]2[C@H]1CC/C(Cn1cc(-c3ccc(F)cc3)nn1)=C\CC[C@@]1(C)O[C@@H]21` was run?
A: 36.3% (inactive)

Q: Which growth does the source give for `COc1cc2ncnc(Nc3ccc(Oc4ccnc(C)c4)c(C)c3)c2cc1NC(=O)CC1CCSS1` (stereo not given) here?
A: -89.1% (active)

Q: With `CC(=O)Oc1ccccc1C(=O)/C=C/c1cccc([N+](=O)[O-])c1` as the molecule, how does the growth read?
A: 89.3% (inactive)

Q: Which growth does the source give for `CC(C)(C)c1[nH]nc2c1C(c1cc3ccccc3[nH]c1=O)Nc1cc(C(=O)OCc3ccccc3)ccc1N2` (stereo not given) here?
A: 39.3% (inactive)

Q: Which growth does the source give for `COc1cc(-c2cc(-c3nc4ccc(F)cc4[nH]3)[nH]n2)cc(OC)c1OC` here?
A: -50.2% (active)

Q: `Cc1cc(Cl)nc(N(CCNc2ccnc3cc(Cl)ccc23)Cc2ccco2)n1` was tested. Which growth did it give?
A: 42.9% (inactive)

Q: `COc1ccc(-c2cc(/C=C/C(=O)c3ccc(N)cc3)[nH]n2)cc1` was tested. Which growth did it give?
A: 23.9% (inactive)

Q: With `COC(=O)[C@@H]1[C@H]2C[C@H]3c4[nH]c5cc(OC)ccc5c4CCN3C[C@@H]2C[C@H](OC(=O)/C=C/c2ccnc(OC)c2)[C@H]1OC` as the molecule, how does the growth read?
A: 94.8% (inactive)

Q: Which growth does the source give for `Cc1oc(-c2ccccc2Cl)cc1C(=O)Nc1ccc(S(N)(=O)=O)cc1` here?
A: 97.3% (inactive)

Q: How did the growth turn out when `COc1c(N)c2c(c([N+](=O)[O-])c1OC)C(=O)OC2` was run?
A: 113% (inactive)

Q: `Cc1ccc(/C=C(\C#N)c2cc3ccccc3n2C)cc1` was tested. Which growth did it give?
A: 23% (inactive)

Q: How did the growth turn out when `Cn1cc(-c2csc(-c3cn(CCNC(=O)OC(C)(C)C)c4ccc(F)cc34)n2)c2cccnc21` was run?
A: 23.6% (inactive)

Q: For `CCN1CCN(C(=O)[C@]23CC[C@@H](C)[C@H](C)[C@H]2C2=CC[C@@H]4[C@@]5(C)C/C(=C/c6cccc(OC)c6OC)C(=O)C(C)(C)[C@@H]5CC[C@@]4(C)[C@]2(C)CC3)CC1`, which growth is on record?
A: 46.2% (inactive)

Q: Which growth does the source give for `COc1ccc(NC(=O)c2ccc3c(c2)nc(-c2cc4ccccc4[nH]c2=O)n3-c2cc(C(C)(C)C)[nH]n2)cc1` here?
A: 84% (inactive)

Q: Which growth does the source give for `Cc1cccc(C)c1NCc1nc(-c2ccccc2)n[nH]1` here?
A: 102% (inactive)

Q: How did the growth turn out when `O=c1[nH]c(=S)[nH]c2nc[nH]c12` was run?
A: 110% (inactive)

Q: With `CC(=O)O[C@H]1CC[C@@]2(C)[C@@H](CC[C@@H]3[C@@H]2CC(=O)[C@@]2(C)[C@H]3C[C@@H](C3CCCC3=O)[C@@H]2C(C)=O)C1` (stereo not given in full) as the molecule, how does the growth read?
A: 108% (inactive)

Q: With `c1csc(-c2nc(-c3cc4ccccc4c(N4CCOCC4)n3)cs2)c1` as the molecule, how does the growth read?
A: 54.5% (inactive)

Q: Which growth does the source give for `COc1ccc(-c2nc3c(c(C)nn3-c3ccc(F)cc3)c(=O)[nH]2)cc1` here?
A: 79.1% (inactive)

Q: How did the growth turn out when `O=C(/C=C\c1ccc2c(c1)OCO2)/C=C/c1ccc2c(c1)OCO2` was run?
A: 84% (inactive)

Q: `O=C1C(Cl)=C(Nc2ccc(S(=O)(=O)c3ccc(NC4=C(Cl)C(=O)c5ccccc5C4=O)cc3)cc2)C(=O)c2ccccc21` was tested. Which growth did it give?
A: 49.3% (inactive)

Q: How did the growth turn out when `Nc1ccc(Br)cn1` was run?
A: 100% (inactive)

Q: `C=C(C)[C@@H]1CC[C@]2(C=O)CC[C@]3(C)[C@H](CC[C@@H]4[C@@]5(C)C/C(=C/c6cccnc6)C(=O)C(C)(C)[C@@H]5CC[C@]43C)[C@@H]12` was tested. Which growth did it give?
A: 74.4% (inactive)

Q: With `CCc1cccc(CC)c1NC(=O)c1sc2nc3c(cc2c1N)CCCC3` as the molecule, how does the growth read?
A: 63.9% (inactive)

Q: `COc1cc(-c2cc3cc(O)ccc3oc2=O)cc(OC)c1OC` was tested. Which growth did it give?
A: 93.6% (inactive)

Q: How did the growth turn out when `COC(=O)C(Cc1ccccc1)n1cc(COc2nc(Cl)nc(Nc3ccc(Cl)cc3)n2)nn1` (stereo not given) was run?
A: 103% (inactive)

Q: How did the growth turn out when `COc1ccc(C2CC(=O)c3c(nc4ccc(Cl)cc4c3N)C2)cc1` (stereo not given) was run?
A: 98.3% (inactive)

Q: How did the growth turn out when `Nc1ncnc2nc(Br)[nH]c12` was run?
A: 100% (inactive)

Q: For `N#Cc1cnc2cc(OC[C@@H](O)CO)c(NC(=O)C3CCCC3)cc2c1Nc1ccc(OCc2cccc(F)c2)c(Cl)c1`, which growth is on record?
A: 61.5% (inactive)

Q: `CC1(C)NC2=C(C(Nc3cccnc3)N1)C(c1ccc([N+](=O)[O-])cc1)C(C(=O)c1ccc(N=[N+]=[N-])cc1)O2` (stereo not given) was tested. Which growth did it give?
A: 102% (inactive)

Q: Which growth does the source give for `N#CC1=C(N)Oc2ccc3ccccc3c2C1c1ccccc1Cl` (stereo not given) here?
A: 42.7% (inactive)

Q: With `O=C(O)c1cccc2c1-c1ccc(Cl)cc1C2` as the molecule, how does the growth read?
A: 103% (inactive)

Q: How did the growth turn out when `COc1cc(OC)c2c(c1)c1nc3cc(C)c(C)cc3nc1n2CCN(C)C` was run?
A: 94.4% (inactive)

Q: For `C[Si](C)(C)Cc1ccccc1`, which growth is on record?
A: 108% (inactive)

Q: With `COc1cc(/C=N/NC(=S)NNC(=S)NC2CCCCC2)cc(OC)c1OC` as the molecule, how does the growth read?
A: 92.5% (inactive)

Q: How did the growth turn out when `CC(CNc1nc(Nc2ccc(Cl)c(Cl)c2)nc(C(Cl)(Cl)Cl)n1)N(C)C` (stereo not given) was run?
A: -56.9% (active)
